Results filed as inconclusive are left out. Activity calls are given as the source filed them. Unless noted, the call rests on the fitted dose curve; in most records, active means well fitted curve in the direction sought with a large enough effect; inconclusive means small, poorly fitted or top-dose-only effect, or another doubt; inactive means no such curve, though single readings can be large; an effect the other way counts as inactive or inconclusive.
Key:
[1] = qHTS Assay for Lipid Storage Modulators (AID 1519); conditions: Drosophila S3 cells, BODIPY lipid droplet/cell ratio, laser cytometry; measured here: lipid channel max response; cells loaded with oleic acid
Method in brief: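 Cells seeded at 5,000 per well were treated with compounds over a concentration series and loaded with oleic acid (400 uM, as added). Lipid droplet fluorescence (488 nm excitation, 500-530 nm channel) was read by laser-scanning cytometry and normalized to 20 uM Triacsin C.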

[2] = target: DNA repair nuclease/redox regulator APEX1 (Homo sapiens) (UniProt P27695); assay: qHTS Validation Assay for Inhibitors of the Human Apurinic/apyrimidinic Endonuclease 1 (APE1) (AID 1705;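 further: TAMRA fluorescence gain over two minutes as APE1 cuts a quenched THF abasic duplex; series mostly up to about 57 µM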)
Sequence of DNA repair nuclease/redox regulator APEX1 (Homo sapiens) (P27695 whole entry, looked up): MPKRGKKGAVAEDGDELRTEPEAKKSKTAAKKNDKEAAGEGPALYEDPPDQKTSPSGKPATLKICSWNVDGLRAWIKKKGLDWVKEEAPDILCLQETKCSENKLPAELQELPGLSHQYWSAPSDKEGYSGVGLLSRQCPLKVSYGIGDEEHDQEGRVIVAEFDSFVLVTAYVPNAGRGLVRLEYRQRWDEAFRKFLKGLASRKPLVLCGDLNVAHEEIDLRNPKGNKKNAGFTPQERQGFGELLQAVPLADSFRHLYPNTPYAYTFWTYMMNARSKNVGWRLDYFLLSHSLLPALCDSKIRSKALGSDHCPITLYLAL
Method in brief: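 Substrate: 50 nM final fluorophore/quencher THF-abasic duplex. Enzyme preincubated with compounds 15 min, RT. Progress derived from fluorescence difference, third minus first kinetic read.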

[3] = Counterscreen for APE1 Inhibitors: Fluorescent Dye Displacement Validation Assay (AID 1707)
Method in brief: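 Assay buffer: Tris-HCl pH7.5 with 50mM NaCl, 2 mM MgCl2, 0.01% Tween-20. Dye 250 nM, duplex 50 nM final. Readout: decrease in ThO endpoint fluorescence, 480 nm excitation, 540 nm emission.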

[4] = target: Endonuclease 4 (Escherichia coli (strain K12)) (UniProt P0A6C1); assay: Counterscreen for APE1 Inhibitors: qHTS Validation Assay for Inhibitors of Endonuclease IV (AID 1708)
Method in brief: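 2 nM enzyme was preincubated with compounds for 15 min at room temperature in 50 mM Tris-HCl pH 7.5, 50 mM NaCl, 2 mM MgCl2, 1 mM DTT, 0.01% Tween-20. 50 nM THF-abasic TAMRA/BHQ-2 duplex substrate started the reaction.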

[5] = qHTS for differential inhibitors of proliferation of Plasmodium falciparum line 7G8 (AID 1815);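 further: potency means the concentration at half of the fitted maximal effect; parasite growth measured after three days of incubation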
[6] = qHTS for differential inhibitors of proliferation of Plasmodium falciparum line 3D7 (AID 1876); further: potency means the concentration at half of the fitted maximal effect
[7] = qHTS for differential inhibitors of proliferation of Plasmodium falciparum line D10 (AID 1877);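 further: potency means the concentration at half of the fitted maximal effect; parasites grown with compound for 72 h before DNA staining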
[8] = qHTS for differential inhibitors of proliferation of Plasmodium falciparum line HB3 (AID 1886); conditions: Potency: Plasmodium falciparum HB3 proliferation inhibition;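 further: potency means the concentration at half of the fitted maximal effect; parasites grown with compound for 72 h before SYBR Green readout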
[9] = target: Ferritin light chain (Equus caballus) (UniProt P02791); assay: qHTS Validation Assay for Identification of Novel General Anesthetics (AID 2323); further: series mostly up to about 77 µM
Sequence of Ferritin light chain (Equus caballus) (P02791 2-175 limits assumed): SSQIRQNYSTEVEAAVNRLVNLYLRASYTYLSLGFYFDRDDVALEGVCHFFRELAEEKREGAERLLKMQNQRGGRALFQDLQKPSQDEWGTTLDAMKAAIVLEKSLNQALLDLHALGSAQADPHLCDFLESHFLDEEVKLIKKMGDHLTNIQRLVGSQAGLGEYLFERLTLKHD
Method in brief: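 Normalized fluorescence response, scaled between free 1-AMA and 1-AMA/apoferritin complex, fitted to a four-parameter Hill equation for concentration-effect values. Binding mix: 10 uM horse-spleen apoferritin, 50% saturated 1-AMA in PBS; read 380/535 nm after 10 min.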

[10] = target: ATP-dependent DNA helicase Q1 (Homo sapiens) (UniProt P46063); assay: qHTS Validation Assay for Inhibitors of RecQ-Like Dna Helicase 1 (RECQ1) (AID 2353)
Sequence of ATP-dependent DNA helicase Q1 (Homo sapiens) (P46063 whole entry, looked up): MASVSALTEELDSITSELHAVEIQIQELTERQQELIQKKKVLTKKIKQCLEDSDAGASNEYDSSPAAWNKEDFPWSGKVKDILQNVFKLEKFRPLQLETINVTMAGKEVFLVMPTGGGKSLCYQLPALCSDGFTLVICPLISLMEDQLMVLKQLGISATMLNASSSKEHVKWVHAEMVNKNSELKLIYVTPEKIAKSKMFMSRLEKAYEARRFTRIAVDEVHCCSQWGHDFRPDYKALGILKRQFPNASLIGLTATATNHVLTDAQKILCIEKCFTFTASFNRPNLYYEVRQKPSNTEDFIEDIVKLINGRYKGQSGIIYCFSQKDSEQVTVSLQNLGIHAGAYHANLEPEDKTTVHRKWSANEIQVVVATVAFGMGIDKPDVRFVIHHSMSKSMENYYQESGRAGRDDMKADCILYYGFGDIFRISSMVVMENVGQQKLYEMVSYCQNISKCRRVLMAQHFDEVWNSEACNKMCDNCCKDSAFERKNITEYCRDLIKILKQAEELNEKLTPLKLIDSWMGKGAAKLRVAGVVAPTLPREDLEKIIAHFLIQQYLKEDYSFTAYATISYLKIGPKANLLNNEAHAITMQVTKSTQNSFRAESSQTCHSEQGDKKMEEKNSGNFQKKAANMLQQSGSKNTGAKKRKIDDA
Method in brief: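 50 nM RECQ1T1 preincubated 15 min with compound in Tris pH 8.0 buffer with MgCl2, DTT, Tween-20 and 2.5 ug/ml poly(dI-dC); started with 200 nM TAMRA/BHQ-2 forked duplex and 2 mM ATP. Unwinding read as fluorescence (525/598 nm), two reads 2 h apart.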

[11] = High Content Imaging Cell-Based qHTS for Inhibitors of the mTORC1 Signaling Pathway in MEF Cells (AID 2667);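 further: Tsc2-/- p53-/- MEFs stably re-expressing wild-type Tsc2 exposed 24 h; series mostly up to about 38 µM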
Method in brief: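 MEF (Tsc2-/-, p53-/-, WT Tsc2 re-expressed); cpd 24 h, 37 °C; PFA fix; Alexa-488 anti-p-rpS6 Ser235/236, PI, Hoechst; IN Cell imaging; Hoechst/Alexa-488 intensity ratio; % active cells, thresholds set from rapamycin and DMSO wells.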

[12] = Validation screen for small molecules that induce DNA re-replication in MCF 10A normal breast cells (AID 463097); further: nearly all actives have a fitted effect of over 60% in size
Method in brief: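 Following 48 hr compound incubation (37 C, 5% CO2), MCF 10A cells receive Hoechst for 40 min at 37 C. Nuclei are then scanned (excitation 405 nm, emission 500-530 nm) for total fluorescence intensity.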

[13] = target: DNA polymerase III PolC-type (Bacillus subtilis (strain 168)) (UniProt P13267); assay: qHTS Validation Assay for the Inhibitors of DNA Replication in Gram-Positive Bacteria (AID 485295);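 further: reconstituted holoenzyme with PolC plus beta clamp SSB and primase; PicoGreen fluorescence of double-stranded DNA made on primed circular M13 template; series mostly up to about 57 µM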
Sequence of DNA polymerase III PolC-type (Bacillus subtilis (strain 168)) (P13267 whole entry, looked up): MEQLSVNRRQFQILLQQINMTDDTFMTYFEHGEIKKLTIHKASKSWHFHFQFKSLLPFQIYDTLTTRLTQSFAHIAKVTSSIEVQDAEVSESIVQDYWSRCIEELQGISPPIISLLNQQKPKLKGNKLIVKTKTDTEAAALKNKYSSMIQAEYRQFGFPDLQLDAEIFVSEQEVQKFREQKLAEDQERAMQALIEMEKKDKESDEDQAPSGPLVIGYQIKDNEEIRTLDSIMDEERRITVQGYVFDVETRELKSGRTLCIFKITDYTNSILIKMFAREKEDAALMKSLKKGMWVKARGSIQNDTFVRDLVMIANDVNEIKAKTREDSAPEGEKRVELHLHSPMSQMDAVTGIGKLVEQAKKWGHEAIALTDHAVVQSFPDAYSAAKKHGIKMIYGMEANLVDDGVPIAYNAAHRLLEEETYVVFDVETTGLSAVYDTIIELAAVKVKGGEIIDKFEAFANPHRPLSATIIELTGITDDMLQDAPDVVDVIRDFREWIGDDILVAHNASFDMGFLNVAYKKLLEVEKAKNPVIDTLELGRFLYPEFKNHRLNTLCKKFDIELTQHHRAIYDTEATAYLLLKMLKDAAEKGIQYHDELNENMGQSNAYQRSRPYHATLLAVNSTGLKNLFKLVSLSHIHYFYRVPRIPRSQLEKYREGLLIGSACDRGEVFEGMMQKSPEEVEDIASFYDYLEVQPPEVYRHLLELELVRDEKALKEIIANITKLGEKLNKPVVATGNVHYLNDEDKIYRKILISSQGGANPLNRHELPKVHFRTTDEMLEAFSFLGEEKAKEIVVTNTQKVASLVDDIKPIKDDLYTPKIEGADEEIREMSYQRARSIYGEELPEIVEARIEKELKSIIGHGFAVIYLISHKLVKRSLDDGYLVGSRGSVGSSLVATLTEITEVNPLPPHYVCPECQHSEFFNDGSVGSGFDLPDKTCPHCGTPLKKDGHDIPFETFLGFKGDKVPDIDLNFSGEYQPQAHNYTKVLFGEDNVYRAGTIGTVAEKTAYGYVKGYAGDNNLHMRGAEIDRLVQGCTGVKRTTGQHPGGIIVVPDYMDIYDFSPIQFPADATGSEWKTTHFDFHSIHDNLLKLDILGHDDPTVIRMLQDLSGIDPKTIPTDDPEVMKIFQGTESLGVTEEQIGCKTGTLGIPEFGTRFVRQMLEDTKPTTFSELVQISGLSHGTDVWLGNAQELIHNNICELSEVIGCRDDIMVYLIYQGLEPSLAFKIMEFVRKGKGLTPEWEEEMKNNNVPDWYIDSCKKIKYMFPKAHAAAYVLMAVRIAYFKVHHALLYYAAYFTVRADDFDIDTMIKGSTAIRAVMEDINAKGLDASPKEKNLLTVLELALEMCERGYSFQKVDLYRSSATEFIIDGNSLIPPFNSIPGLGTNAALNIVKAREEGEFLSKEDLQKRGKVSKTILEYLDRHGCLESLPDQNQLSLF
Method in brief: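 Inhibition of DNA synthesis by the reconstituted PolC holoenzyme, monitored through PicoGreen staining of dsDNA formed from ssM13Gori, dNTPs and NTPs, with compound preincubation and room-temperature reaction.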

[14] = target: Tumor susceptibility gene 101 protein (Homo sapiens) (UniProt Q99816); assay: qHTS Validation Assay for Iinhibitors of HIV-1 Budding by Blocking the Interaction of PTAP/TSG101 (AID 485342; calls by dose curve)
Sequence of Tumor susceptibility gene 101 protein (Homo sapiens) (Q99816 whole entry, looked up, the tested form may be a part): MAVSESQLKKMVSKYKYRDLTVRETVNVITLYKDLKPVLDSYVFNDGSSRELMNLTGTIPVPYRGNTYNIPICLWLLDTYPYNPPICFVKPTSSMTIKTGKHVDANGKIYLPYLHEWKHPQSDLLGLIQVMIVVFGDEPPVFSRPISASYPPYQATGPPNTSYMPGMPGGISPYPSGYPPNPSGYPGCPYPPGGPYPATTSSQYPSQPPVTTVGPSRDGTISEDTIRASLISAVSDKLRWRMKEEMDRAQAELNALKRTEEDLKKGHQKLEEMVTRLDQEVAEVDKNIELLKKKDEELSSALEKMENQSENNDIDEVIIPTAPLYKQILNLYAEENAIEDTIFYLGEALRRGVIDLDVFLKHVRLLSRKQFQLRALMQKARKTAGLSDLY
Method in brief: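 Compound wells held the Tsg101 binding domain (10 uM) and a FITC-conjugated PTAP peptide (50 nM) in buffer at pH 7.5 containing 0.15 M NaCl and 0.01% Tween 20; polarization was recorded after 20 min, r.t.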

[15] = Quantitative high throughput screen for delayed death inhibitors of the malarial parasite plastid, 96 hour incubation (AID 488745); further: potency means the concentration at half of the fitted maximal effect; nearly all actives have a fitted effect of over 70% in size
Method in brief: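 P. falciparum carrying an integrated firefly luciferase reporter, grown in erythrocytes (2% hematocrit, 0.1% parasitemia final) in RPMI 1640/0.5% Albumax, was exposed to compound for 96 h (two generations) at 37 C, 5% CO2. Luminescence decrease indicated growth inhibition.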

[16] = target: Thioredoxin reductase 1, cytoplasmic (Rattus norvegicus) (UniProt O89049); assay: qHTS Assay for Substrates of Mammalian Selenoprotein Thioredoxin Reductase 1 (TrxR1) (AID 488772);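 further: NADPH fluorescence in the first read after selenite addition and not the 8 min delta; series mostly up to about 57 µM; a drop in NADPH fluorescence below the no-compound background marks a TrxR1 substrate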
Sequence of Thioredoxin reductase 1, cytoplasmic (Rattus norvegicus) (O89049 whole entry, looked up): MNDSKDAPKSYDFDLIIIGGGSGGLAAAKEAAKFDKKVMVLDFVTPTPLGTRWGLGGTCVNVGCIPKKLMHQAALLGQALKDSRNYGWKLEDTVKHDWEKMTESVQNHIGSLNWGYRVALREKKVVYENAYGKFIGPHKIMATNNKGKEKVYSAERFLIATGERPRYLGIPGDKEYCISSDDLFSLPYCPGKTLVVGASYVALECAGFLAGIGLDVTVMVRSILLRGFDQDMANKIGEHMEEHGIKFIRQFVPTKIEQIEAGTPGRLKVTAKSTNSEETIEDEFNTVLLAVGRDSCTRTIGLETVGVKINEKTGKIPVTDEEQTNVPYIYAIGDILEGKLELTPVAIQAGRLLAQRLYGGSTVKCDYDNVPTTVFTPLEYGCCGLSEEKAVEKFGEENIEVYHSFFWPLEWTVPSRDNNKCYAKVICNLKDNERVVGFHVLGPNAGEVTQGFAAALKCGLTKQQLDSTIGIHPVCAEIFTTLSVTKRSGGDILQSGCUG
Method in brief: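 Quantitative HTS in Tris-HCl buffer at pH 7.5 with EDTA and Tween-20, using rat TrxR1, 400 uM NADPH and 400 uM selenite (final). A fall in initial NADPH fluorescence relative to background marked substrate behaviour.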

[17] = target: Thioredoxin reductase 1, cytoplasmic (Rattus norvegicus) (UniProt O89049); assay: qHTS Assay for Inhibitors of Mammalian Selenoprotein Thioredoxin Reductase 1 (TrxR1) (AID 488773); conditions: Potency: inhibition; further: potency means the concentration at half of the fitted maximal effect; nearly all actives have a fitted effect of over 40% in size
Method in brief: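 Steps: enzyme (90 nM) plus NADPH (400 uM final), 5 min at ~22 deg C; compound added, 15 min; selenite (400 uM final) added; fluorescence followed for 8 min. Concentration-response curves derived from the normalized delta values.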

[18] = target: Flap endonuclease 1 (Homo sapiens) (UniProt P39748); assay: qHTS Validation Assay for the Inhibitors of Human Flap endonuclease 1 (FEN1) (AID 488816)
Method in brief: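 FEN1, dispensed as a 10 nM reagent, was preincubated with pin-transferred compounds for 15 min at room temperature before substrate was added (50 nM final). Plates were read at 0 and 15 min, and a four-parameter Hill equation was fitted to the concentration-response data.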

[19] = target: M-phase phosphoprotein 8 (Homo sapiens) (UniProt Q99549); assay: qHTS Validation Assay for Inhibitors for MPP8 Chromodomain Interactions with Methylated Histone Tails (AID 488949);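 further: 50 nM MPP8 with 50 nM peptide preformed then compounds added for 30 min; AlphaScreen signal from MPP8 chromodomain bound to biotinylated H3K9me3 peptide; top concentration of the series differs between compounds; nearly all actives have a fitted effect of over 55% in size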
Sequence of M-phase phosphoprotein 8 (Homo sapiens) (Q99549 whole entry, looked up): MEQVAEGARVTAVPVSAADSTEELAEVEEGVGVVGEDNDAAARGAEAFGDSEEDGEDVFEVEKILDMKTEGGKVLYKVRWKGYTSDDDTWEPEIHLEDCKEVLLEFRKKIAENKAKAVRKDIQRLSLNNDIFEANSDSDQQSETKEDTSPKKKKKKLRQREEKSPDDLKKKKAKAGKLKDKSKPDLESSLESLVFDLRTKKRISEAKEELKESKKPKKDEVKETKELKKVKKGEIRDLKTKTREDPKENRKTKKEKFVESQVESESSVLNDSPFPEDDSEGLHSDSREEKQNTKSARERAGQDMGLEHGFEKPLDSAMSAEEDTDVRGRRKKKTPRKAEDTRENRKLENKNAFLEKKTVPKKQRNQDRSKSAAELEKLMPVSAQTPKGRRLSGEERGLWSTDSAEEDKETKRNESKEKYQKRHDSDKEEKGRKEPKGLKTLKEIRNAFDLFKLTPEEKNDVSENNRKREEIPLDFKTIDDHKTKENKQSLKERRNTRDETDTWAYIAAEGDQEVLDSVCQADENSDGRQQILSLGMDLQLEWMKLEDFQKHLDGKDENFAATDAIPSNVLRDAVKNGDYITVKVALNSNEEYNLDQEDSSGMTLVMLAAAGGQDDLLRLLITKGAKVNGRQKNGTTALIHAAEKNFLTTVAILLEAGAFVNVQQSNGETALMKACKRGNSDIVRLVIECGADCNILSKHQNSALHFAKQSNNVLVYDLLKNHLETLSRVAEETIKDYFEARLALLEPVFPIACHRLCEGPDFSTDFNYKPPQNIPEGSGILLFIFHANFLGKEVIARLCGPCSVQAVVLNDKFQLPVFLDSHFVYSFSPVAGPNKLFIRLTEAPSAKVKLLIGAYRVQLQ
Method in brief: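 Chemiluminescent proximity assay: histidine-tag capture via nickel acceptor beads, biotin peptide via streptavidin donor beads. Protein and peptide each at 50 nM, pH 7.4, with 30 min incubations at room temperature for complex formation, compound exposure and bead binding.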

[20] = target: Methanococcus maripaludis chaperonin (MmCpn) (UniProt Q6LX38); assay: High-Throughput Screening for Modulators of Cytosolic Chaperonin Activity: MmCpn Primary Screen (AID 488978)
Sequence of Methanococcus maripaludis chaperonin (MmCpn) (Q6LX38 1-543): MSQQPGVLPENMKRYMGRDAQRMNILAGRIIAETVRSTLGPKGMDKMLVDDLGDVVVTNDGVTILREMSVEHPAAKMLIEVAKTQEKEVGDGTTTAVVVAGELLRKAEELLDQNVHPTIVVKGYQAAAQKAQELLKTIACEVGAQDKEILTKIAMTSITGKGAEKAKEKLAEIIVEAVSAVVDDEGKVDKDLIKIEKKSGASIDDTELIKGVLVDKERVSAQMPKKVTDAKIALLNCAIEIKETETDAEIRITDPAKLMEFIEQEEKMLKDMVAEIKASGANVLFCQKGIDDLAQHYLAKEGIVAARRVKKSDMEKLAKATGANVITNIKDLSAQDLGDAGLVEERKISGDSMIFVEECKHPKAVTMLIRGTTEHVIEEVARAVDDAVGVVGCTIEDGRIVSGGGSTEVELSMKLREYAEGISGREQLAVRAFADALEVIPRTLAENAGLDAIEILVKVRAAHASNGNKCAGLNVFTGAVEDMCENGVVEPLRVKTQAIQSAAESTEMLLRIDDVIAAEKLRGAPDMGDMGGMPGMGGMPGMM
Method in brief: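 HTRF readout (320 nm excitation, 590/665 nm emission) of ADP generated by 50 nM MmCpn hydrolysing 30 uM ATP during 10 min at 37C; compound preincubated 5 min RT.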

S=C(Nc1ccccc1)Nc1nccs1
-14.9%: max response [1]
active: Potency [5] 3.55 µM | Potency [6] 7.94 µM | Potency [7] 12.6 µM | Potency [8] 8.91 µM | Potency [15] 9.28 µM | Potency [17] 5.97 µM
inactive: Potency [2] | Potency [3] | Potency [4] | outcome [9] | Potency [10] | Potency [11] | Potency [12] | Potency [13] | outcome [14] | outcome [16] | Potency [18] | Potency [19] | outcome [20]
